# High-throughput results (PubChem)
# Compounds with a hit are over-represented: about 4% of the library has one in this group of screens.
# TRHR PAM = qHTS for Small Molecule Agonists and Allosteric Enhancers of Human TRH Receptor: Primary Screen for Enhancers; AID 493056, 2011; enhancement, % at 2 µM; 0.66% of 360,000 active; TRHR cells, fluo-8 calcium fluorescence, EC20 TRH enhancement; in the data active means enhancement above about 30%; further: 0% is about no effect
# Target sequence (P34981 whole entry, looked up): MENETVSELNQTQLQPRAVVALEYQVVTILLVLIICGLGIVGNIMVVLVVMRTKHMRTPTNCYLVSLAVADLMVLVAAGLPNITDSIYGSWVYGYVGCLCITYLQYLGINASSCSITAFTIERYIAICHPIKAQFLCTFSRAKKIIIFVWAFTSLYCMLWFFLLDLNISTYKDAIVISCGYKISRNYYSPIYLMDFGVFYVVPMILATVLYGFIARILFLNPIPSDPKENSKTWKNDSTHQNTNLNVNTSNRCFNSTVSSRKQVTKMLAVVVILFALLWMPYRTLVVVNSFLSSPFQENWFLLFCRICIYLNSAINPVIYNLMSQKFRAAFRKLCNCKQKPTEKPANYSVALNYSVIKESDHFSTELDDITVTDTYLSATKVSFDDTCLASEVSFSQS
#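 Enhancer read-out: after compound pinning and an initial kinetic agonist-mode read, an EC20 of TRH (10 nM final) was injected and fluo-8 calcium signal (Ex 480/Em 530) followed at 1 s/cycle for 100 cycles in TRHR-expressing cells.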
# Glioma ERSR ind = qHTS for Inducers of the Endoplasmic Reticulum Stress Response (ERSR) in Human Glioma: qHTS; U87-MG GRP78 promoter luciferase reporter, 16 h; AID 602332, 2012; Potency, µM, inactives show top-dose activation, most hits filed as activators; 0.02% of 420,000 active; active means well fitted activation curve with a large enough effect; further: potency means the concentration at half of the fitted maximal effect; series mostly up to about 76 µM; % of control where 0% means no effect; nearly all actives have a fitted effect of over 35% in size
#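 Stably transfected U87-MG glioma cells carrying a GRP78-based luciferase sensor; 16 h compound incubation. Luminescence end-point read 10 min after Bright-Glo addition at room temperature.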
# D1 antag = Antagonist of Human D 1 Dopamine Receptor: qHTS. D(1A) dopamine receptor (Homo sapiens), P21728. 3.2% of 360,000 active. HEK293 TREx D1 cells, calcium flux, dopamine EC80; hits give low values. activity change, negative = inhibition, % at 10 µM; in the data active means activity change below about -30%; further: on the % scale 0 is the no-effect control and ±100 the full control effect
#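 Cells carrying a force-coupled, tetracycline-inducible human D1 receptor report calcium flux. Each well gets a 10 s baseline, compound with 180 s monitoring, then an EC80 dopamine stimulus with a second 180 s kinetic read.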
# D1 potentiator = Potentiators of Human D1 Dopamine Receptor: qHTS; potentiation, % at 10 µM; D(1A) dopamine receptor (Homo sapiens), P21728; HEK293 TREx D1 cells, calcium flux, dopamine EC20 potentiation; 0.036% of 360,000 active; AID 504651, 2011; in the data active means potentiation above about 30%; further: 0% is about no effect
# D1 ag = Allosteric Agonists of the Human D1 Dopamine Receptor: qHTS; 1% of 360,000 active; D(1A) dopamine receptor (Homo sapiens), P21728; HEK293 T-REx D1 cells, calcium flux, agonist mode; activation, % at 2 µM; further: 0% is about no effect
#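 Tetracycline-induced HEK293 TREx D1 cells, force-coupled to calcium signalling, were dye-loaded with a no-wash calcium kit. Compound was pin-added after a 10 s baseline. Fluorescence was read kinetically at 1 cycle/s for 180 s, with calcium rises flagged as agonism.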
# TRHR ag = qHTS for Small Molecule Agonists and Allosteric Enhancers of Human TRH Receptor: Primary Screen for Agonists | Thyrotropin-releasing hormone receptor (Homo sapiens), P34981 | TRHR cells, calcium flux fluo-8, FDSS agonist mode | 0.18% of 360,000 active | activation, % at 2 µM; further: 0% is about no effect
#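 TRHR-expressing cells loaded with fluo-8 calcium dye; 23 nL library compound pin-transferred, kinetic FDSS fluorescence (Ex 480/Em 530) recorded about 180 s for agonist-induced calcium release, before a 10 nM TRH EC20 addition for potentiator mode.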
# Numbers without * were called inactive; ? = inconclusive; nt = not tested or not shown. Unless noted, no stated cut-off is given here; in the data, active means activation above about 30%; inactive means the rest.
SMILES,TRHR PAM,Glioma ERSR ind,D1 antag,D1 potentiator,D1 ag,TRHR ag
CCC(=O)N1c2ccccc2CC1C(=O)NCCN1CCN(c2ccccc2F)CC1 (configuration not stated),-1,-3%,-3,-1,-1,0
CC1CC(C)CN(C(=O)Cn2c(SCC(=O)N3CCc4ccccc4C3)nc3ccccc32)C1 (configuration not stated),-14,-7%,-65*,6,1,0
CCCCN(C(=O)COC(=O)c1ccccc1)c1c(N)n(CCC)c(=O)[nH]c1=O,nt,-3%,nt,nt,nt,nt
Cc1ccc(N2CCN(C(=O)c3cn(C)c4ccc(S(=O)(=O)N5CCC(C)CC5)cc4c3=O)CC2C)cc1 (configuration not stated),2,-3%,6,-1,3,-1
CC(C)=CC(=O)N1CCC(Oc2cccc(C(=O)NCc3ccccn3)c2)CC1,nt,2%,nt,nt,nt,nt
O=C1CCC([N+](=O)[O-])C(C2CC=CCC2)N1 (configuration not stated),nt,-1%,nt,nt,nt,nt
CCc1nc2ccc(C(=O)Nc3nnc(C)s3)cc2nc1CC,1,-1%,-42*,-8,3,0
Nc1nc(SCC(=O)Nc2ccc(Cl)cn2)n[nH]1,0,-3%,-10,5,2,0
CCCCn1c(N)c(N(CC)C(=O)c2cc(C)cc(C)c2)c(=O)[nH]c1=O,8,-4%,-1,-7,0,0
O=C(CCCC(=O)Nc1ccccc1Br)N/N=C/c1c(F)cccc1Cl,1,-2%,-1,-2,0,-1
COc1cc(C2C(C#N)=C(C)NC3=C2C(=O)c2ccccc23)cc(OC)c1OC (configuration not stated),-3,-3%,-53*,-6,0,0
O=C(Nc1ccc(Cl)cc1)Nc1csc([N+](=O)[O-])c1,-9,8%,-45*,-11,19,0
Cc1ccc(C2c3[nH]c4ccccc4c3C[C@H]3C(=O)N(c4ccccc4C(=O)NCCCN4CCOCC4)C(=O)N23)cc1 (some centres not stated),5,-3%,-3,2,3,-1
CCOc1cccc(CNCCCSc2nnnn2C)c1,-17,-3%,-13,1,0,0
CC(C)(C)C(=O)NC(=S)NNC(=O)c1ccc(Cl)cc1Cl,-7,?,111,8,397*,102*
CCOc1cccc2sc(N(CCN(C)C)C(=O)c3cc4ccccc4cc3OC)nc12,8,-12%,-70*,6,33*,0
COc1ccc(CN2CC34C=CC(O3)C(C(=O)O)C4C2=O)cc1 (configuration not stated),2,-1%,-58*,nt,1,0
O=C(O)c1ccc(S(=O)(=O)NN=Cc2c[nH]c3ccccc23)cc1,nt,1%,nt,nt,nt,nt
NCCOc1ccccc1Cc1ccccc1,7,-3%,-55*,-24,62*,-1
O=C(Nc1ccccc1)c1cccc(S(=O)(=O)Oc2ccc([N+](=O)[O-])cc2)c1,3,-3%,-30*,-5,18,-2
NC(=O)COC(=O)c1c2c(nc3ccccc13)CCC2,1,-1%,11,-3,3,0
Cc1ccc(OCCSc2nc(-c3ccccc3C)nc3cc(=O)[nH]n23)cc1Cl,3,1%,-62*,-6,26,-1
O=C(COc1ccc(C(=O)c2ccccc2)cc1)NCc1ccc(F)cc1,16,-3%,-39*,-3,16,-1
COc1ccccc1NS(=O)(=O)c1cccc(C(=O)OCc2nc3ccccc3s2)c1,-2,4%,-18,-1,8,1
CCC(C)NCC(O)COCc1ccc(Cl)cc1 (configuration not stated),4,-1%,6,-1,36*,-1
SMILES,TRHR PAM,Glioma ERSR ind,D1 antag,D1 potentiator,D1 ag,TRHR ag
CC1CC(=O)N(CC(=O)Nc2ccc(Br)cc2)c2ccccc2S1(=O)=O (configuration not stated),-1,-3%,-18,-2,1,1
CCN(CC)CCN(Cc1cc2cc3c(cc2[nH]c1=O)OCCO3)C(=S)NC,-4,0%,-31*,-8,-2,0
O=C(CNC(=O)c1ccc(Cl)cc1Cl)NCCCn1ccnc1,31*,-3%,0,0,4,-1
COc1ccc(-c2noc(CCC(=O)NCc3ccco3)n2)cc1,-1,2%,-37*,-6,0,-2
CCOC(=O)c1c(NC(=O)/C=C/c2ccc(C)cc2)sc(C(C)=O)c1C,-2,-3%,-32*,-3,-1,-1
CC(Oc1ccc(Cl)cc1)C(=O)Nc1ccc(S(=O)(=O)N2CCOCC2)cc1 (configuration not stated),-1,0%,-17,0,47*,4
COc1ccc(-n2c(=O)c(NC(=O)c3ccccc3)c3n(c2=S)CCCCC3)cc1,1,-3%,-31*,-4,2,0
Cc1ncc2c(c1CNC(=O)/C=C/c1cccs1)CCN(C(=O)c1c(C)noc1C)C2,nt,-3%,nt,nt,nt,nt
CCn1c(N2CCN(C(=S)NC)CC2)nc2ccccc21,22,-4%,-32*,-9,2,0
Cc1ccc(CNc2nc3c(S(=O)(=O)c4ccc(C)c(C)c4)nnn3c3ccc(Cl)cc23)cc1,0,-3%,-5,-3,2,0
COc1ccccc1NC(=O)c1ccc2c(=O)n3c(nc2c1)CCC3,1,4%,15,10,0,0
CC(C)/C=N/Nc1nc(-c2ccc(Br)cc2)cs1,2,2%,-46*,-2,0,0
COc1ccc(C2CC(c3ccccc3O)=NN2c2ccccc2)cc1 (configuration not stated),nt,-5%,nt,nt,nt,nt
NS(=O)(=O)OCCCCCc1ccccc1,-5,-1%,-1,2,2,0
O=C(N=C1N=C2C=CC(Br)=CN2Cc2ccccc21)c1ccc([N+](=O)[O-])cc1[N+](=O)[O-],-4,?,4,2,2,0
CCN1CCN(c2ccccc2NC(=O)C(C)Oc2ccc(C(C)=O)cc2)CC1 (configuration not stated),7,-3%,-49*,-4,0,0
O=C(Nc1ccc([N+](=O)[O-])cc1)Nc1ccc(Cl)cc1F,-4,2%,-19,-11,29,0
N#Cc1nc(-c2ccccc2F)oc1NC1CCCCC1,7,0%,-34*,nt,1,-1
O=C(Nc1ccccc1C(=O)O)C1=NN=CC1,-2,2%,6,-6,1,0
